High-throughput results as filed in PubChem.
Compounds with a hit are over-represented: about 3.4% of the library has one in this group of screens.
MITF primary = MITF inhibitors, primary screen, biochemical, AlphaScreen, human; inhibition, % at 2.6 µM; 650,000 tested, 0.91% active; Microphthalmia-associated transcription factor (Homo sapiens), O75030; AlphaScreen MITF homodimerization, bead proximity signal; in the data active = inhibition above about 50%
TEAD-YAP block = TEAD-YAP interaction inhibition, primary screen, TEAD-YAP interaction inhibitor project, luminescence, HEK-TIYL cells; TEAD-Gal4/YAP UAS-luciferase luminescence; inhibition, % at 9.12 µM; 640,000 tested, 1.4% active; in the data active = inhibition above about 32%
GPR151 activ = activators of human GPR151, primary screen, cell-based, PathHunter beta-arrestin, luminescence; G-protein coupled receptor 151 (Homo sapiens), Q8TDV0; activation, % at 11.2 µM; 650,000 tested, 1% active; PathHunter beta-arrestin GPR151 cells; in the data active = activation above about 4.9%
FBW7 act = FBW7 E3 ligase activators, primary screen, biochemical, AlphaScreen, human; AlphaScreen FBW7–phospho-cyclin E peptide binding, activator screen; normalized activity (activation), % at 26.1 µM; F-box/WD repeat-containing protein 7 (Homo sapiens), Q969H0; 650,000 tested, 0.13% active; AID 1259310, 2017; in the data active = normalized activity above about 1.9%;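 also: purified mutant Fbw7 with reduced substrate affinity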
Target sequence (Q969H0 whole entry, looked up): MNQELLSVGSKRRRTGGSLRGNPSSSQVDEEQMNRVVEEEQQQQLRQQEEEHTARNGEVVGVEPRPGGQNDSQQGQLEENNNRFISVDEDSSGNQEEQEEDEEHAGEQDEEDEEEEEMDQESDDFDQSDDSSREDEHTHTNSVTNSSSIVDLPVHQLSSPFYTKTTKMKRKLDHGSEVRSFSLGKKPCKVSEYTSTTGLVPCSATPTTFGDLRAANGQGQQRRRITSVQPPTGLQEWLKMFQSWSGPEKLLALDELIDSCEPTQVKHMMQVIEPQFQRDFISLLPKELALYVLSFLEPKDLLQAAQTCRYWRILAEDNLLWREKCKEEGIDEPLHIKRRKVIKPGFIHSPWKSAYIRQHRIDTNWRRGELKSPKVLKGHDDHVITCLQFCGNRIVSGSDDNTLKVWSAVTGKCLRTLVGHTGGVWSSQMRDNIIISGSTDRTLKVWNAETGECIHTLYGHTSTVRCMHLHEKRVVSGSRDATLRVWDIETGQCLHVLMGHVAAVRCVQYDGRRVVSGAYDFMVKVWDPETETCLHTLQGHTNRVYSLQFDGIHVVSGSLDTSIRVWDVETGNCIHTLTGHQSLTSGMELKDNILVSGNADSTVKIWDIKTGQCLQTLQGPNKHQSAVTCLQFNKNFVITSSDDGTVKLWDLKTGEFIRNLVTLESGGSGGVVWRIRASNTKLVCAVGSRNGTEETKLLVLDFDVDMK
Large screens that a line does not name were inactive.

O=[N+]([O-])c1cccc(S(=O)(=O)N2CCc3ccccc32)c1	TEAD-YAP block 32
COc1cc(/C=C2/NC(=O)N(Cc3ccc(Br)cc3)C2=O)cc2c1OCO2	TEAD-YAP block 60
O=C(NCC(c1ccco1)N1CCOCC1)c1cc(-c2ccccc2)on1 (stereo unspecified)	none
CC(C)(C)OC(=O)N1CCN(c2ccc(Oc3cc(Nc4ccccc4-c4ncn[nH]4)c(C(F)(F)F)cn3)cc2)CC1	none
CCN(CC(=O)O)S(=O)(=O)c1cc(Cl)ccc1Cl	none
O=C(c1ccc2nonc2c1)N1CCC2(CC1)OCc1cc(Cl)ccc1O2	none
Cc1ccc2nc(Nc3cccc(C(=O)Nc4ccc(O)cc4)c3)nc(-c3ccccc3)c2c1	TEAD-YAP block 50
O=S1(=O)N=C(c2ccc(F)cc2)Nc2ccccc21	none
Brc1ccc(C2=Nn3c(nnc3-c3ccccc3)SC2)cc1	none
O=C(/C=C/c1ccc2c(c1)OCCCO2)c1cc([N+](=O)[O-])ccc1O	TEAD-YAP block 79
COc1ccc(Cl)cc1NC1=C(Cl)C(=O)N(Cc2ccccc2)C1=O	MITF primary 64, TEAD-YAP block 72
CCc1ccc(NC(=O)CSC2=C(C#N)C(c3ccc(C)o3)C3=C(CCCC3=O)N2)cc1 (stereo unspecified)	none
COc1ccc(Cl)cc1NC(=S)N(CCCN1CCCCC1)Cc1ccco1	none
CCOC(=O)C1CCCN(c2c(NCCCN3CCN(C)CC3)c(=O)c2=O)C1 (stereo unspecified)	none
COc1ccc(CNc2cccc(F)c2)cc1	none
CCOC(=O)c1[nH]c(C)c(C(=O)Nc2cc(C)ccc2C)c1C	TEAD-YAP block 40
Cn1c2c(c(=O)n(C)c1=O)C(c1ccc(F)cc1)C1=C(CC(C)(C)CC1=O)N2 (stereo unspecified)	none
CC1=C(C(=O)c2ccccc2)C(c2c(F)cccc2F)NC(=O)N1 (stereo unspecified)	none
Cc1nc2c(C)cccn2c1C(=O)NCc1ccc2c(c1)OCO2	TEAD-YAP block 34
COc1ccc(Cc2nnc(C3CCN(C(=O)Cn4cnc5ccccc54)CC3)s2)cc1	TEAD-YAP block 54
CC(=O)Nc1cccc(NC(=O)CSc2nc(-c3ccco3)cc(C(F)(F)F)n2)c1	TEAD-YAP block 42
COc1cccc(/C=N/NC(=O)c2ccc(O)cc2)c1O	none
COc1cccc(/C=N/NC(=O)c2cc(Br)ccc2OC(C)C)c1O	TEAD-YAP block 78.5
CCc1ccc(/C=N\NC(=O)C2CC(=O)N(c3ccc(OC)cc3)C2)cc1 (stereo unspecified)	TEAD-YAP block 47.5
CC(=O)N1C(=O)/C(=C2\SC(=S)N(c3ccccc3F)C2=O)c2ccccc21	none
CCC(C)(C)n1nnnc1C(c1ccccc1Cl)N1CCN(C(=O)c2ccco2)CC1 (stereo unspecified)	none
CC1=CC(=C2C(=O)NC(=S)NC2=O)C=C(C(F)(F)F)N1CCN(C)C	none
CN(C)c1ccc(-c2nc3ccc(N)cc3[nH]2)cc1	TEAD-YAP block 78.1
CCOC(=O)c1c(NC(=O)COc2ccc(C)cc2Br)sc2c1CCCC2	none
O=C(Nc1nccs1)c1cn(-c2ccccc2)nc1-c1cccnc1	TEAD-YAP block 37.9
Oc1cccc(Nc2nc(N3CCOCC3)c3ccccc3n2)c1	none
Oc1c(CN2CCOCC2)cc(COCc2ccccc2)c2cccnc12	MITF primary 86.5, TEAD-YAP block 73.9
Cc1c(O)ccc(/C=N/Nc2ncccc2[N+](=O)[O-])c1O	TEAD-YAP block 71
O=C(O)CCC(=O)N(Cc1cccnc1)Cc1cccc(F)c1	TEAD-YAP block 49
CC(=O)Nc1ccc(Nc2nc(-c3ccc(C(=O)N4CCN(C)CC4)cc3)nc3c2ncn3-c2ccsc2)cc1	TEAD-YAP block 36
CCOc1ccc(NC(=O)CC2Sc3ccccc3NC2=O)c([N+](=O)[O-])c1 (stereo unspecified)	TEAD-YAP block 52.4
CC(C)c1cc(C(=O)NCc2ccco2)nn1-c1nc2ccccc2s1	TEAD-YAP block 78
Cc1nc2sccn2c1C(=O)N1CCN(c2cccc(C(F)(F)F)c2)CC1	TEAD-YAP block 58
CCCNc1nc(Nc2cc(OC)c(OC)c(OC)c2)nc2nc[nH]c12	TEAD-YAP block 39.1
O=C(c1cc(Cc2ccccc2)no1)N1CCSCC1	none
COc1cc(/C=C2\C(=O)ON=C2C)ccc1O	MITF primary 59.8
CSc1ccccc1C(=O)Nc1nc2cc(C)cc(C)c2s1	none
COc1ccc(OS(=O)(=O)c2cc(C)ccc2OC)cc1	TEAD-YAP block 48
Cc1ccc(CN2CCN3C(=O)[C@H](Cc4ccccc4)NC(=O)[C@H]3C2)c(C)c1	none
CCOc1ccc(S(=O)(=O)Nc2ccccc2OC)cc1	TEAD-YAP block 42
O=C1[C@@H]2CSCN2C(=O)[C@H]2CN(CC3CC3)CCN12	none
O=C(Nc1ccc2c(c1)OCO2)N1CCC(Cn2cnc3ccccc32)CC1	none
O=C(COc1ccc(C(=O)c2ccccc2)cc1)Nc1nc2ccccc2[nH]1	none
COc1ccc(NC(=O)c2cc(C(C)C)n(-c3nc4ccccc4s3)n2)cc1OC	TEAD-YAP block 55.8
Cc1ccc(-c2ncn(-c3ccc(Nc4ncc(F)c(-c5cnn(C)c5)n4)cc3)n2)cn1	TEAD-YAP block 46
CCOC(=O)C1=C(C)N=c2s/c(=C\c3ccc(OCc4ccc(Cl)cc4)cc3)c(=O)n2C1c1ccc(OC)c(OC)c1 (stereo unspecified)	none
O=C(CN1CCN(Cc2ccccc2)C1=O)NCCc1ccccc1	none
COc1cc(CNc2ncn[nH]2)cc(Cl)c1OC	none
COc1ccccc1NC(CC(=O)c1ccccc1)C(=O)O (stereo unspecified)	TEAD-YAP block 54
CC(C)c1ccccc1OCC(=O)NN1C(=O)c2ccccc2C1=O	TEAD-YAP block 34
COc1cc(C2C=C(c3ccc(C)cc3)Nc3ncnn32)cc(OC)c1OC (stereo unspecified)	TEAD-YAP block 62
COc1ccc(C(=O)NCCc2nnc3n2CCN(CCCSC)CC3)cc1	none
Cc1nc(N2CCCc3ccccc32)c2cc(C)sc2n1	TEAD-YAP block 45.5
CC(=O)Nc1ccccc1NC(=O)COc1ccccc1	none
CCOc1ccc(Nc2c(C(=O)N3CCOCC3)cnc3ccccc23)cc1	TEAD-YAP block 42
COc1ccc(C(=O)/C=C/Nc2ccc(F)cc2F)cc1	none
Cc1ccc(-c2ccc3c(c2)CC(CNC(=O)CCN(C)C2CCS(=O)(=O)C2)O3)nc1 (stereo unspecified)	none
COc1ccccc1NC(=O)c1ccc(OC(=S)N(C)C)cc1	FBW7 act 2.3
COc1ccccc1CN1C(=O)C(C)SC1c1ccc(C)s1 (stereo unspecified)	none
COc1ccc(-c2nnc(C3CCCN(C(=O)Nc4ccccc4)C3)s2)cc1 (stereo unspecified)	none
CN(C)CCCNC(=O)c1ccccc1I	none
